Assay results from the supplement of paper PMC6555819.

What was measured:
Assay in all cases: PBM binding z-score (relative to random genomic background probes); higher = stronger binding; sequences stand for … in GC…GCGATTGACAGCGTAGAATGAAGG
[1] = tested on: PPARg:RXRa DBDmut IVT, anti-RXR (DBD mutation: RXRa K156A/R161A, NR concentration 270 nM, RXRa partner concentration 90 nM)
Summary of the method: (§1)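 The probes on custom Agilent 4×180K protein-binding microarrays were double-stranded, with 34-nt variable regions bearing direct-repeat seeds, single-nucleotide variants, half-site ablations and random human genomic background sequences. Incubation lasted 1 h with ligand-free nuclear receptor dimers in PBS pH 7.4, 2% milk, 0.02% Triton X-100, 1 mM DTT, 0.2 mg/mL BSA and 0.4 mg/ml salmon testes DNA. Antibodies against each partner (one per run) detected bound dimers, and fluorescence scans were regression-normalized. Binding z-scores take the random background probes as reference.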

[2] = tested on: PPARg:RXRa IVT, anti-PPARg (NR concentration 270 nM, RXRa partner concentration 90 nM)
Summary of the method: as §1

[3] = tested on: PPARg DBDmut:RXRa IVT, anti-PPARg (DBD mutation: PPARg1 K132A/R137A, NR concentration 270 nM, RXRa partner concentration 90 nM)
Summary of the method: as §1

[4] = tested on: PPARg DBDmut IVT, anti-PPARg (DBD mutation: PPARg1 K132A/R137A, NR concentration 270 nM)
Summary of the method: as §1

[5] = tested on: PPARg homodimer (NR concentration 180 nM)
Summary of the method: as §1

[6] = tested on: PXR:RXRa (NR concentration 270 nM, RXRa partner concentration 90 nM)
Summary of the method: as §1

[7] = tested on: PXR homodimer (NR concentration 270 nM)
Summary of the method: as §1

[8] = tested on: RARa:RXR (NR concentration 270 nM, RXRa partner concentration 90 nM)
Summary of the method: as §1

[9] = tested on: RARa homodimer (NR concentration 270 nM)
Summary of the method: as §1

[10] = tested on: RARb:RXRa (NR concentration 270 nM, RXRa partner concentration 90 nM)
Summary of the method: as §1

[11] = tested on: RARb homodimer (NR concentration 270 nM)
Summary of the method: as §1

[12] = tested on: RARg:RXRa (NR concentration 270 nM, RXRa partner concentration 90 nM)
Summary of the method: as §1

[13] = tested on: RARg homodimer (NR concentration 270 nM)
Summary of the method: as §1

[14] = tested on: RXRa DBDmut IVT, anti-RXR (DBD mutation: RXRa K156A/R161A, NR concentration 90 nM)
Summary of the method: as §1

[15] = tested on: RXRa homodimer (NR concentration 180 nM)
Summary of the method: as §1

[16] = tested on: THRa:RXRa (NR concentration 90 nM, RXRa partner concentration 90 nM)
Summary of the method: as §1

[17] = tested on: THRa homodimer (NR concentration 90 nM)
Summary of the method: as §1

[18] = tested on: VDR:RXRa (NR concentration 270 nM, RXRa partner concentration 90 nM)
Summary of the method: as §1

[19] = tested on: VDR homodimer (NR concentration 270 nM)
Summary of the method: as §1

Sequence | PBM binding z-score [1] | PBM binding z-score [2] | PBM binding z-score [3] | PBM binding z-score [4] | PBM binding z-score [5] | PBM binding z-score [6] | PBM binding z-score [7] | PBM binding z-score [8] | PBM binding z-score [9] | PBM binding z-score [10] | PBM binding z-score [11] | PBM binding z-score [12] | PBM binding z-score [13] | PBM binding z-score [14] | PBM binding z-score [15] | PBM binding z-score [16] | PBM binding z-score [17] | PBM binding z-score [18] | PBM binding z-score [19]
GGAACGAGGGCAAAGTTGAAAGCATCTGTCGACG | 4.35 | 5.08 | -0.45 | -0.356 | 0.811 | 2.03 | 0.337 | 2.95 | -0.362 | 2.7 | 1.51 | 2.59 | 1.86 | 2.79 | 2.88 | 1.59 | -0.341 | 1.76 | 0.999
CAAACTAGGTCACAGACGTCAAAGTCCGTGCGTA | 8.58 | 8.8 | 3 | 2.09 | 2.24 | 1.72 | 0.0509 | 2.65 | 0.354 | 4.08 | 3.28 | 4.49 | 5.14 | 1.98 | 3.61 | 3.32 | 1.23 | 3.26 | 0.686
CATACAGGGTCAGCTAGGGCAGAGTAGGGACGGC | 1.09 | 2.7 | 1.4 | -0.307 | 2.1 | 2.54 | 0.343 | 3.11 | 0.618 | 4.28 | 3.44 | 4.4 | 4.87 | 1.33 | 4.24 | 3.69 | 0.984 | 4.55 | 2.1
GCATATAGGTAATACAAGGTGAAAATCCGATTGT | 3.55 | 3.21 | 0.778 | 0.777 | 0.494 | 0.273 | 0.142 | 1.85 | 0.843 | 0.306 | 0.426 | 0.529 | 0.709 | 0.0693 | 0.677 | 3.98 | 0.487 | 0.212 | 0.0319
CCTCGGAGGACAGAACGTCAGAGCTGTCCGCTTT | -0.575 | -0.846 | -2.12 | -1.43 | -1.05 | -1.12 | -0.765 | -1.04 | -0.587 | 0.103 | -0.587 | -0.462 | -0.0228 | -0.411 | -1.12 | -0.532 | -0.473 | -0.754 | -0.816
AATACAGGGTCATCGTATGCCAGAGTACGCACAG | 2.86 | 4.36 | 4.37 | 2.02 | 2.61 | 4.31 | 0.464 | 5.23 | 0.493 | 4.21 | 3.1 | 5.61 | 4.95 | 3.42 | 6.33 | 3.67 | 1.21 | 5.08 | 3.64
GCTTACGGGTCAAAGGTTAGAGCATGAATAGAAT | 4.34 | 5.74 | 0.587 | 1.17 | 3.25 | 5.59 | 0.235 | 7.74 | 0.552 | 4.37 | 3.1 | 6.33 | 4.54 | 2.02 | 8.91 | 3.6 | -0.338 | 4.84 | 0.946
AGAATGAGGTTATTTAGATCAGGGAATTGCGGTC | 2.96 | 2.43 | 1.1 | 0.243 | 1.23 | 1.34 | 0.696 | 1.6 | 0.731 | 1.38 | 0.824 | 1.13 | 0.824 | 2.53 | 1.9 | 2.17 | 1.06 | 1.88 | 1.48
TCTATTAGTCGATTAGGGCAACCGAAACAGCGGA | 2.06 | 1.15 | 1.13 | 0.942 | 0.0705 | 0.419 | -0.106 | 0.574 | 0.642 | 0.697 | 0.367 | 0.53 | 0.468 | 0.914 | 0.681 | 0.811 | 0.361 | 0.568 | 0.0266
CGTCAAAGCTCAAGGTAACGTAACAGAAAGCAGC | 0.0198 | -0.221 | -1.47 | -0.249 | -0.421 | -0.257 | -0.303 | 0.0827 | -0.0827 | -0.0501 | -0.207 | 0.00785 | 0.083 | -0.317 | 0.0693 | 1.29 | 0.693 | -0.278 | -0.4
CAAACTAGGTCCCGAAAGGTCAAAGTCGAATGAC | 4.2 | 4.78 | 0.419 | 0.865 | 3.35 | 5.58 | 1.52 | 6.01 | 1.91 | 4.74 | 4.87 | 5.77 | 5.09 | 1.4 | 6.66 | 4.1 | 1.43 | 4.92 | 2.66
CCTACTTGGCCAAGGTCATTGATCAGTCAAAGCA | 1.37 | 2.08 | -0.0462 | -0.266 | 2.44 | 3.9 | 1.45 | 3.57 | 1.49 | 3.49 | 3.78 | 4.01 | 3.47 | 2.56 | 3.83 | 3.82 | 3.07 | 3.78 | 3.62
GCGACTGGGGCAAAACAGGTTACCATAAGGTTGG | 3.9 | 3.17 | -0.443 | -0.478 | -0.0203 | 0.334 | -0.325 | 0.794 | -0.332 | 0.897 | 1.31 | 0.535 | 0.627 | -0.186 | 0.658 | 2.3 | 0.0603 | 0.212 | -0.526
TCATATAGGTAACACAGGTGAAAGTCGGCATCTA | 4.65 | 4.09 | 0.968 | 1.6 | 1.38 | 1.15 | 0.735 | 1.5 | 1.19 | 1 | 1.12 | 1.13 | 0.999 | 1.73 | 1.55 | 1.36 | 0.518 | 1.49 | 0.493
CAAACTAGGTCATAGAGGTCAAAGTCCGTGCGTA | 8.2 | 8.54 | 1.02 | 1.45 | 5.21 | 6.75 | 12.4 | 6.77 | 2.28 | 5.12 | 5.51 | 6.95 | 7.46 | 3.57 | 7.64 | 4.64 | 2.63 | 7.8 | 7.04
